Results filed as inconclusive are left out. Calls of active or inactive are those of the source. Unless noted, calls follow the shape of the dose curve; as a rule, active = well fitted curve in the direction sought with a large enough effect in the repeat runs; inconclusive = weak or mixed curves; inactive = no such curve, though single readings can be large; an effect the other way counts as inactive or inconclusive.
Tests used:
[1] = qHTS assay for small molecules that induce genotoxicity in human embryonic kidney cells expressing luciferase-tagged ATAD5 (AID 651632); also: nearly all actives have a fitted effect of over 15% in size; also: potency is read from the fitted curve at half-maximal effect
Summary of the method: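 Reporter cells (HEK293T) express luciferase-tagged ATAD5, a protein that accumulates after DNA damage. Treat 16 hr at 37C/5% CO2, add Amplite, wait 30 min at RT, and read luminescence.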

[2] = qHTS assay for small molecule disruptors of the mitochondrial membrane potential - cell viability (AID 720634; calls by dose curve;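 also: human HepG2 liver cancer cells; series mostly up to about 83 µM; nearly all actives have a fitted effect of over 20% in size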)
Summary of the method: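 Measuring cytotoxicity alongside mitochondrial potential, the screen quantified ATP by luminescence in HepG2 cells after 1 hr compound incubation and a 30 min room-temperature CellTiter-Glo step.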

[3] = qHTS assay for small molecule disruptors of the mitochondrial membrane potential (AID 720635)
Summary of the method: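 Mitochondrial membrane potential tracked with Mito-MPS dye, red aggregates (ex 540/em 590 nm) against green monomers (ex 490/em 535 nm). Compound treatment 1 hr at 37C, dye 30 min in HepG2.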

[4] = qHTS assay to test for compound auto fluorescence at 590 nm (red) in HepG2 cells (AID 720674)
Summary of the method: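 1 hr compound incubation on HepG2 cells, 37 C, 5% CO2; plate read ex 540 nm / em 590 nm; intensities reported as Rose Bengal sodium equivalents.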

[5] = qHTS assay to test for compound auto fluorescence at 535 nm (green) in HepG2 cells (AID 720675)
[6] = qHTS assay to test for compound auto fluorescence at 460 nm (blue) in HEK293 cells (AID 720678)
Summary of the method: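 Intrinsic compound fluorescence is recorded in live HEK293 cultures after overnight incubation at 37C, 5% CO2, using excitation 405 nm and emission 460 nm. Values are referenced to triamterene.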

[7] = qHTS assay to test for compound auto fluorescence at 590 nm (red) in HEK293 cells (AID 720679)
Summary of the method: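 Red autofluorescence, HEK293 cells: 2,000 cells/well; attach 4-5 hr 37C; add 23 nL cpd or DMSO; incubate o/n 37C 5% CO2; read Ex540/Em590; Rose Bengal sodium reference.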

[8] = qHTS assay to test for compound auto fluorescence at 535 nm (green) in HEK293 cells (AID 720680)
[9] = qHTS assay to test for compound auto fluorescence at 460 nm (blue) in HEK293 cell free culture (AID 720681)
Summary of the method: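 Blue fluorescence (Ex 405/Em 460 nm, triamterene-equivalent) was read immediately after pin transfer of compound or DMSO into medium (DMEM, 10% FBS) without cells.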

[10] = qHTS assay to test for compound auto fluorescence at 535 nm (green) in HEK293 cell free culture (AID 720682)
Summary of the method: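 Green-label autofluorescence (485 nm excitation, 535 nm emission) measured on compound added to cell-free culture medium (DMEM, 10% FBS). Output is expressed relative to fluorescein.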

[11] = qHTS assay to test for compound auto fluorescence at 590 nm (red) in HEK293 cell free culture (AID 720683)
Summary of the method: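 Red-channel autofluorescence of compounds in culture medium (DMEM, 10% FBS), no cells, measured at 540/590 nm. Rose Bengal sodium is the reference fluorophore for equivalence.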

[12] = qHTS assay to test for compound auto fluorescence at 590 nm (red) in HepG2 cell free culture (AID 720684)
Summary of the method: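 Steps: dispense MEM/10% FBS medium, no cells; pin compound or DMSO vehicle; read red channel, Ex/Em 540/590 nm. Output given as Rose Bengal sodium equivalents.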

[13] = qHTS assay to test for compound auto fluorescence at 460 nm (blue) in HepG2 cell free culture (AID 720685)
Summary of the method: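 Compound (23 nL) or DMSO pinned into cell-free MEM with 10% FBS; blue fluorescence read at 405/460 nm excitation/emission, expressed as auto-fluorescence equivalency to triamterene.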

[14] = qHTS assay to test for compound auto fluorescence at 535 nm (green) in HepG2 cell free culture (AID 720686)
[15] = qHTS assay to test for compound auto fluorescence at 460 nm (blue) in HepG2 cells (AID 720687)
Summary of the method: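 Blue-channel autofluorescence (Ex/Em 405/460 nm, triamterene-equivalent) was measured after 1 hr compound exposure at 37 C, 5% CO2. Cells were HepG2, plated overnight at 37 C in MEM plus 10% FBS.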

[16] = biological target: Glucocorticoid receptor (Homo sapiens) (UniProt P04150); assay: qHTS assay to identify small molecule agonists of the glucocorticoid receptor (GR) signaling pathway (AID 720691; active = well fitted activation curve with a large enough effect in the signal ratio in the repeat runs, not every such curve was filed as active; the % refers to the signal ratio)
Sequence of Glucocorticoid receptor (Homo sapiens) (P04150 whole entry, looked up): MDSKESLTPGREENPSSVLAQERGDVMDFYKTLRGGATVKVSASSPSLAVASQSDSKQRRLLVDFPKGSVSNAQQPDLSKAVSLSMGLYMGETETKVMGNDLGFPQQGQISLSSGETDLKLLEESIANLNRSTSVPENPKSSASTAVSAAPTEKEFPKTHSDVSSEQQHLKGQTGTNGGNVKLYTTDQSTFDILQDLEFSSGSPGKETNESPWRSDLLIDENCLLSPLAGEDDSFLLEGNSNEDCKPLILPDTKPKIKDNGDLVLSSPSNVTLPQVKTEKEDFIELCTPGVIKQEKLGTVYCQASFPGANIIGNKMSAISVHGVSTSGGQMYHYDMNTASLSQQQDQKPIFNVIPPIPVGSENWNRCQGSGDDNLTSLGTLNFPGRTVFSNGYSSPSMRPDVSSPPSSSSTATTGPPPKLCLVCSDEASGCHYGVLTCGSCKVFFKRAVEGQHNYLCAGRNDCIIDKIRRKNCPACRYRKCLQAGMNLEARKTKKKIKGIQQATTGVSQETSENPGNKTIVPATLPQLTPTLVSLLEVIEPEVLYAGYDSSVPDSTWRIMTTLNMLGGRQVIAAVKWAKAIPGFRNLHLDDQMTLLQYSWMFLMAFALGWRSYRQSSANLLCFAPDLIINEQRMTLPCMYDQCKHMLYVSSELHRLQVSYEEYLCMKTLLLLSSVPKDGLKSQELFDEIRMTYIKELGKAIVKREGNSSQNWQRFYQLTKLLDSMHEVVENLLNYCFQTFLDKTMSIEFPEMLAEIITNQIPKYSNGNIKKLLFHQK
Summary of the method: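 Reporter read-out: fluorescence intensity following 2 h room-temperature LiveBLAzer B/G FRET substrate loading. Prior step: GR-bla HeLa cells held 4 h, then treated 18 h at 37 C.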

[17] = biological target: Glucocorticoid receptor (Homo sapiens) (UniProt P04150); assay: qHTS assay to identify small molecule antagonists of the glucocorticoid receptor (GR) signaling pathway (AID 720692; active = well fitted inhibition curve with a large enough effect in the signal ratio in the repeat runs, not every such curve was filed as active; the % refers to the signal ratio)
Summary of the method: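 Dexamethasone (5 nM final) stimulated a stably integrated GRE-beta-lactamase reporter in HeLa cells during 18 h co-incubation with compounds; signal was quantified as fluorescence intensity of B/G FRET substrate after 2 h.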

[18] = qHTS assay for small molecules that induce genotoxicity in human embryonic kidney cells expressing luciferase-tagged ATAD5 - cell viability (AID 651634; calls by dose curve; also: nearly all actives have a fitted effect of over 25% in size)
Summary of the method: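 Seeding of 2,000 HEK293T ATAD5-luciferase cells per well preceded pin-tool compound transfer. Plates sat 15.5 hr at 37C under 5% CO2, then fluorescence was read after 30 min with CellTiter-Fluor.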

[19] = qHTS assay for small molecule agonists of the p53 signaling pathway - cell viability (AID 651633; calls by dose curve;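 also: p53RE-bla HCT reporter cells with a stable beta-lactamase p53 reporter; series mostly up to about 83 µM; nearly all actives have a fitted effect of over 30% in size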)
Summary of the method: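 Viability counter-read: CellTiter-Glo luminescence (30 min, room temperature) in the same p53RE-bla plates. These plates had been exposed to compounds for 16 h at 37 C.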
% is scaled to controls: 0 for no effect and ±100 for the full control effect.

COC(=O)c1ccc(C(=O)OC)c(C(=O)OC)c1
inactive: Potency [1] | Potency [2] | Potency [3] | outcome [4] | outcome [5] | Potency [6] | outcome [7] | outcome [8] | Potency [9] | outcome [10] | outcome [11] | outcome [12] | Potency [13] | outcome [14] | Potency [15] | Potency [16] | Potency [17]

CCCCNc1ccccc1
inactive: Potency [1] | Potency [2] | outcome [5] | Potency [6] | outcome [7] | Potency [9] | outcome [10] | outcome [11] | outcome [12] | Potency [13] | outcome [14] | Potency [15] | Potency [16] | Potency [17]

Nc1[nH]c(=O)ncc1F
inactive: Potency [1] | Potency [18] | Potency [2] | Potency [3] | fluorescence, relative to Rose Bengal [4] -0.615% [at 18.6 µM] | fluorescence, % of fluorescein control [5] 0.005% [at 18.6 µM] | fluorescence, % of triamterene [6] 0.082% [at 18.6 µM] | fluorescence, % of fluorescent control [7] 0.0902% [at 18.6 µM] | fluorescence, % of fluorescent control [9] 0.0652% [at 18.6 µM] | activity change [10] 0.004% [at 18.6 µM] | fluorescence, % of fluorescent control [11] -0.113% [at 18.6 µM] | fluorescence, % of Rose Bengal [12] 0.311% [at 18.6 µM] | fluorescence, % of fluorescent control [13] -0.0064% [at 18.6 µM] | fluorescence, % of fluorescein control [14] 0.186% [at 18.6 µM] | fluorescence, % of fluorescent control [15] 0.0009% [at 18.6 µM] | Potency [16] | Potency [17]

NC(=O)CCCCC1CCSS1 (stereo not given)
inactive: Potency [1] | Potency [18] | Potency [2] | outcome [4] | outcome [5] | Potency [6] | outcome [7] | outcome [8] | Potency [9] | outcome [10] | outcome [11] | outcome [12] | Potency [13] | outcome [14] | Potency [15] | Potency [16] | Potency [17]

CC(C)c1ccc2oc3nc(N)c(C(=O)O)cc3c(=O)c2c1
inactive: Potency [18] | Potency [2] | outcome [4] | outcome [5] | Potency [6] | outcome [7] | outcome [8] | Potency [9] | outcome [10] | outcome [11] | outcome [12] | Potency [13] | outcome [14] | Potency [15] | Potency [16] | Potency [17]
active: Potency [1] 4.73 µM

Cc1ncc(CSSCc2cnc(C)c(O)c2CO)c(CO)c1O
inactive: Potency [1] | Potency [18] | Potency [2] | outcome [4] | outcome [5] | Potency [6] | outcome [7] | outcome [8] | Potency [9] | outcome [10] | outcome [11] | outcome [12] | Potency [13] | outcome [14] | Potency [15] | Potency [16] | Potency [17]

CCCOCC(C)OCC(C)O (stereo not given)
inactive: Potency [19] | Potency [18] | Potency [2] | outcome [4] | outcome [5] | Potency [6] | outcome [7] | outcome [8] | Potency [9] | outcome [10] | outcome [11] | outcome [12] | Potency [13] | outcome [14] | Potency [15] | Potency [16]

O=C(O)c1ccccc1-c1ccc(C(F)(F)F)cc1
inactive: Potency [1] | Potency [18] | Potency [2] | outcome [4] | outcome [5] | Potency [6] | outcome [7] | outcome [8] | Potency [9] | outcome [10] | outcome [11] | outcome [12] | Potency [13] | outcome [14] | Potency [16] | Potency [17]

OCCCCCCO
inactive: Potency [1] | Potency [18] | Potency [2] | outcome [4] | outcome [5] | Potency [6] | outcome [7] | outcome [8] | Potency [9] | outcome [10] | outcome [11] | outcome [12] | Potency [13] | outcome [14] | Potency [16]

Cc1nccn1CC1CCc2c(c3ccccc3n2C)C1=O (stereo not given)
inactive: Potency [1] | Potency [18] | Potency [2] | Potency [3] | outcome [4] | outcome [5] | Potency [6] | outcome [7] | Potency [9] | outcome [10] | outcome [11] | outcome [12] | Potency [13] | outcome [14] | Potency [15] | Potency [16] | Potency [17]

CC(C)(C)CC(C)(C)N
inactive: Potency [1] | Potency [2] | Potency [3] | outcome [4] | outcome [5] | Potency [6] | outcome [7] | outcome [8] | Potency [9] | outcome [10] | outcome [11] | outcome [12] | Potency [13] | outcome [14] | Potency [15] | Potency [16] | Potency [17]
